# Test results published in publication PMC4336329 (PLoS ONE, 2015).
# The whole screen tested about 310,000 compounds, of which about 14,000 (4.5%) showed an effect of 50% or more. Effects have a minus sign here. The sample as a whole holds a higher share of strong results than the screen did.
# Target: human ether-à-go-go-related gene (hERG) potassium channel (human, UniProt Q12809)
# Assay: primary screen, population patch clamp on CHO cells stably expressing hERG; higher = less effect of the substance
# 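Note: peak tail current of the secondary pulse compared with the same well before compound.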
# human ether-à-go-go-related gene (hERG) potassium channel, sequence (Q12809 whole entry, looked up): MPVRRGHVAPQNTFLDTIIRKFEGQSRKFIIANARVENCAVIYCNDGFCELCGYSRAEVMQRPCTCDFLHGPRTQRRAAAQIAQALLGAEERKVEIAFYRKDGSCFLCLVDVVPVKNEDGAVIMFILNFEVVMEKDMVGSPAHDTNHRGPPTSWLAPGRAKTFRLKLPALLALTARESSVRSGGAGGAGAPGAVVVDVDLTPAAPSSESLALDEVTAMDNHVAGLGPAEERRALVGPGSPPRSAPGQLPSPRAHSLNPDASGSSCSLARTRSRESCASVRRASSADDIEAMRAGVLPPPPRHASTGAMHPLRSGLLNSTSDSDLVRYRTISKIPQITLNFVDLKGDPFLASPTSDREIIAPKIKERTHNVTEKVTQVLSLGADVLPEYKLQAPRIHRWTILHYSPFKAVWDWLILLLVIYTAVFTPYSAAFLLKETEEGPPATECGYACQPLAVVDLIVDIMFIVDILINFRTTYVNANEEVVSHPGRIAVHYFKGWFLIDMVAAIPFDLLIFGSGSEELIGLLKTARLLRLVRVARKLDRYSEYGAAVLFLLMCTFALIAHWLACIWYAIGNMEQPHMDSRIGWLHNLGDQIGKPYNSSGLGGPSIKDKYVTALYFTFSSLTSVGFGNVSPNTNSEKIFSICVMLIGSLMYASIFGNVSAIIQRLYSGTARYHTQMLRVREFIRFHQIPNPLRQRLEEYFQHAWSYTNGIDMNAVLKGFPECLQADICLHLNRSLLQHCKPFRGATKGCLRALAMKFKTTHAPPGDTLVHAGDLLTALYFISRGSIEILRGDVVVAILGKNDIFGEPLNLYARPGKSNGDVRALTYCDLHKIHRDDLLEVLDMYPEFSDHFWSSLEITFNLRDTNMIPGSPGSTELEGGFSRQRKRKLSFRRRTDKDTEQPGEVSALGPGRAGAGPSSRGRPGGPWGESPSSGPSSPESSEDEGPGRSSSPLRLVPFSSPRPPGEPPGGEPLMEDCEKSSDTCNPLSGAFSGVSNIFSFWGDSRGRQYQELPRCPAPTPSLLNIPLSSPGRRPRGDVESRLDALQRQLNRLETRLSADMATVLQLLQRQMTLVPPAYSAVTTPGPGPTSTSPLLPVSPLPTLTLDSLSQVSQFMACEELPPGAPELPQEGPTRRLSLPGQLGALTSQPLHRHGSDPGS
row,Structure (SMILES),"hERG current change (%, negative = inhibition) at 10uM"
1,O=C1COc2ccc(C(=O)COC(=O)Cc3ccccc3)cc2N1,-13%
2,Cc1ccc(N(Cc2cc3ccccc3[nH]c2=O)C(=O)c2cccs2)cc1C,9.8%
3,Cc1ccc2cc(C(c3nnnn3C3CCCC3)N(Cc3cccnc3)Cc3ccco3)c(=O)[nH]c2c1 (stereo not shown),-77.8%
4,O=c1cc(-c2ccccc2)c2ccc(O)c(CN3CCCCC3)c2o1,-8.89%
5,CCCN1CCc2c(sc(NC(=O)CCS(=O)(=O)c3ccccc3)c2C(N)=O)C1.Cl,-27.3%
6,O=C(OCC(=O)N1CCCCCC1)c1cnc(Cl)c(Cl)c1,-2.83%
7,Cc1cc(=O)n2[nH]c(C(F)(F)F)c(-c3ccccc3)c2n1,3.6%
8,COc1ccc(C(CC(=O)N2CCCCC2)c2c(OC)cc(OC)c3c(-c4ccccc4)cc(=O)oc23)cc1 (stereo not shown),0.849%
9,COc1ccc(C(=O)NCc2ccon2)cc1OC1CCN(C(C)C)CC1,-45.6%
10,O=C(O)COc1ccccc1/C=N/NC(=O)c1ccc2c(c1)OCCO2,-2.93%
11,COc1ccc(CCNC(=O)Cn2c(=O)n(CC3CCCO3)c(=O)c3ccccc32)cc1OC (stereo not shown),-0.738%
12,NC(=O)c1ccc(NC(=O)COc2ccc(-n3cnnn3)cc2)cc1,-4.26%
13,CCOc1ccc(Br)cc1C1C(C(=O)OC)=C(N)Oc2cc(N(C)C)ccc21 (stereo not shown),21.4%
14,O=C(Nn1cnnc1)c1ccc(Br)s1,13.9%
15,Cc1sc(NC(=O)c2ccc(Br)s2)c(C(N)=O)c1C,17.5%
16,O=C(Nc1ccc2c(c1)OCCO2)c1cnn(-c2ccccc2)n1,-6.02%
17,CN(CC1CCN(CCc2cccc(C(F)(F)F)c2)CC1)C(=O)c1ccc(F)cc1F,-69.9%
18,CCc1ccc2c(CN(C)Cc3ccc(OC(F)F)c(OC)c3)cc(=O)oc2c1,-72.5%
19,CCc1ccc(CN2CCC(Oc3ccc(C(=O)N4CCCCC4)cc3)CC2)cc1,-78.4%
20,CCOC(=O)C1=NN(c2ccc(Cl)cc2)C(c2ccccc2)CC1=O (stereo not shown),-5.12%
21,O=C(COc1ncnc2sccc12)Nc1cccc(S(=O)(=O)N2CCOCC2)c1,-2.77%
22,O=C(O)c1ccc(COc2ccccc2/C=C2\NC(=O)N(Cc3ccccc3)C2=O)cc1,24.5%

row,Structure (SMILES),"hERG current change (%, negative = inhibition) at 10uM"
1,N/C(=N\OC(=O)c1ccc2ccccc2c1)c1cccc([N+](=O)[O-])c1,5.05%
2,O=C(c1ccc(=O)n(Cc2ccccc2)n1)N1CCN(C/C=C/c2ccccc2)CC1,-51.9%
3,CCC(=O)c1cn(Cc2ccccc2C#N)c2ccccc12,-24.2%
4,COC(=O)C1=C(C(=O)OC)[C@@H]2N(C)c3ccccc3[C@@]23C[C@@H](C(=O)OC)N(C(=O)c2ccc(Br)cc2)C3=N1,-1.06%
5,Cc1nc2scc(-c3ccccc3)c2c(=O)o1,-12.7%
6,COCCNC(=O)CSc1ccccc1C(=O)NC1CCCc2ccccc21 (stereo not shown),5.31%
7,CCCCOC(=O)c1ccc(NC(=O)C(=O)NCc2ccncc2)cc1,-8.29%
8,Cc1cc(OCc2cccc(S(=O)(=O)N3CCOCC3)c2)ccc1Cl,-9.12%
9,O=C(Cc1cccs1)Nc1nc(-c2ccc(F)cc2F)cs1,-4.34%
10,Oc1ccccc1C(=S)N1CCN(C(=S)c2ccccc2O)CC1,18.4%
11,C=CCNC(=S)N1CCN(c2ccccc2Cl)CC1,-6.87%
12,CCC1CCCCN1CCCNC(=O)c1ccc(N2CCOCC2)c(NS(=O)(=O)c2ccc(OC)cc2)c1 (stereo not shown),-57.6%
13,Cc1nn(-c2ccccc2)c(N2CCCCC2)c1/C=N/NC(=O)c1ccncc1,7.3%
14,Cc1ccc(OCc2nc(C#N)c(N3CCCC3)o2)cc1,-62.8%
15,O=C(O)Cc1ccc(NC(=O)c2ccc3c(c2)C(=O)N(CC2CCCO2)C3=O)cc1 (stereo not shown),12.6%
16,Cn1c(=O)c2c(nc(CN3CCN(Cc4ccccc4)CC3)n2CCN2CCOCC2)n(C)c1=O,-17.6%
17,OCC1CCN(Cc2cn(Cc3ccccc3)nc2-c2cc3ccccc3o2)CC1,-67%
18,O=C1CCCC(O)=C1N=Nc1cccc(S(=O)(=O)N2CCOCC2)c1,-1.24%
19,Cc1ccc(Oc2nnc(-c3cccs3)c3ccccc23)cc1,-0.00742%
20,COc1cc(NC(=O)Cn2cnc(S(=O)(=O)N3CCCCC3)c2)cc(OC)c1OC,14.9%
21,COc1ccc(S(=O)(=O)N2CCCC(C(=O)NCc3ccco3)C2)cc1OC (stereo not shown),10.1%
22,COC(CNC(=O)c1ccc2c3c(onc13)-c1ccccc1C2=O)OC,-1.15%

row,Structure (SMILES),"hERG current change (%, negative = inhibition) at 10uM"
1,CCSc1nnc2n(-c3ccc(OC)cc3)c(=O)c3c4c(sc3n12)CCCC4,-6.75%
2,Cc1occc1-c1nnc(SCC(=O)NCc2cccs2)n1-c1ccc(F)cc1,-60.2%
3,Cc1ccc(CN(C)c2nc(-c3cccnc3)nc3ccccc23)o1,12.7%
4,CCOC(=O)c1c(NC(=O)CN2CCCCC2)sc2c1CCN(C(=O)OCC)C2,-10.9%
5,O=C(CN1CCC(n2nnc3cc(C(F)(F)F)ccc32)CC1)N1CCc2ccccc21,-19.9%
6,O=[N+]([O-])c1ccc(Sc2ccccn2)nc1,10.8%
7,COC(=O)c1ccc2c(c1)C(C)(C)C(/C=C/c1ccc(OC)c(OC)c1OC)=[N+]2C.[I-],-2.88%
8,O=C1C2C(C(=O)N1c1nccs1)C1C=CC2C12CC2 (stereo not shown),-8.95%
9,COC(=O)c1cc2sc(Cl)cc2n1CC(=O)Nc1ccc(OC)c(OC)c1OC,-68.9%
10,Cc1cc(C)cc(NC(=S)NC2CC3CCCC(C2)N3C2CCCC2)c1 (stereo not shown),-77.5%
11,CCOC(=O)N1CCC(NC(=O)Cn2c3c(c(-c4ccccc4Cl)cc2=O)CCC3)CC1,-8.61%
12,COc1ccc(Br)cc1CNc1ccc(S(N)(=O)=O)cc1,-14.1%
13,CC(=O)Oc1ccc(/C=C(\NC(=O)c2ccco2)C(=O)NCc2ccco2)cc1,-52%
14,CCN1CCN(c2ccc(S(=O)(=O)N3CCCCC3)cc2NC(=O)c2ccc(C)o2)CC1,-75.7%
15,C=CCn1c(NCc2ccc(OC)cc2O)nc2ccccc21,-23.1%
16,Cc1ccccc1CNC(=O)/C=C\C(=O)O,3.23%
17,COCCNC(=O)C(=O)c1c(-c2ccccc2)[nH]c2ccccc12,1.69%
18,Cc1ccc(N2CC(C(=O)OCC(=O)C(C)(C)C)CC2=O)cc1 (stereo not shown),-4.69%
19,CCC(=O)c1ccc2c(c1)OCCO2,3.36%
20,Cc1sc2c(c1C)C(O)=C(C(=O)Nc1ccccc1)S(=O)(=O)N2C,4.91%
21,COc1cc(CNc2ncc(-c3ccc(Br)cc3)n2C)cc(OC)c1O.O=C(O)C(=O)O,-60.5%
22,CC(C)NC(=S)N1CCN(C(c2ccccc2)c2ccccc2)CC1,-34.7%

row,Structure (SMILES),"hERG current change (%, negative = inhibition) at 10uM"
1,Cc1cc(/C(=N/O)C(C)(C)NO)ccc1Cl,5.73%
2,C=CCn1c(SCC(=O)N2CCOCC2)nnc1C(C)NC(=O)c1ccccc1 (stereo not shown),13.4%
3,COc1ccc(NC(=O)NNC(=O)COc2ccc3cc(Br)ccc3c2)cc1OC,5.68%
4,CCN(CC)CCCN(Cc1cc2cc(OC)c(OC)cc2[nH]c1=O)C(=O)Nc1ccccc1,-13.8%
5,COc1ccc(S(=O)(=O)NCc2ccncc2)cc1NC(=O)c1ccccc1F,18.7%
6,CCC(C)NCCOCCOc1cc(C)c(Cl)c(C)c1.O=C(O)C(=O)O (stereo not shown),-59.2%
7,N#Cc1ccc(OCC(O)CS(=O)(=O)c2ccccc2)cc1 (stereo not shown),-21%
8,O=C(Nc1ccccc1F)C1CCN(S(=O)(=O)c2cccnc2)CC1,9.24%
9,NC(=O)c1ccc(N2CCN(S(=O)(=O)c3ccccc3)CC2)c([N+](=O)[O-])c1,-58.7%
10,COc1ccc(NC(=O)/C(C#N)=C\c2cc(C)n(-c3ccc(Oc4ccc([N+](=O)[O-])cn4)cc3)c2C)cc1,10.8%
11,CCOC(=O)N1CCc2c(sc(NC(=O)CN3CCOCC3)c2C(=O)Nc2ccccc2)C1,-68.8%
12,CC(NC1CCCCC1)C(=O)NN=C(c1ccccc1)c1ccccc1 (stereo not shown),-32.1%
13,C[C@]12CC[C@@H]3c4ccc(O)cc4CC[C@H]3[C@@H]1CC[C@@H]2OC(=O)CCC1CCCC1,14%
14,COCCNC(=O)C(c1ccc(F)cc1)N(CCOC)C(=O)CCC(=O)Nc1nccs1 (stereo not shown),0.0239%
15,O=C(O)CC1Sc2nc3ccccc3n2C1=O (stereo not shown),8.05%
16,CCOc1cccc(CN2CCCC(N3CCc4ccccc4C3)C2)c1O (stereo not shown),-52.9%
17,C=CCn1c(Oc2ccc(C=O)cc2OCC)nc2c1c(=O)n(C)c(=O)n2C,24.4%
18,COc1ccc(C(=O)N(C)CCCC2CCCC2)cc1OC1CCN(C(C)C)CC1,-68.4%
19,CCCCCOc1ccc(NC(=O)CSc2cccc3cccnc23)cc1,18.8%
20,Cc1cc(NS(C)(=O)=O)c(=O)n(Cc2c(F)cccc2Cl)c1,8.86%
21,Cc1sc2ncnc(NCC(O)c3ccccc3)c2c1C (stereo not shown),17.7%
22,O=[N+]([O-])c1ccc(-n2ccnc2)cc1,7.95%
